# Tau FP inhib: inhibitors of human tau fibril formation; P10636; K18 P301L tau heparin fibrillization, Alexa594 FP, 6 h; Potency, µM (highest dose often 57.7 µM), for the others: at the top dose activity, negative = inhibition, most hits filed as inhibitors; 280,000 tested, 0.39% active; AID 1468; also: potency is read from the fitted curve at half-maximal effect; nearly all actives have a fitted effect of over 55% in size
# Target sequence (P10636 561-689 P618L limits assumed): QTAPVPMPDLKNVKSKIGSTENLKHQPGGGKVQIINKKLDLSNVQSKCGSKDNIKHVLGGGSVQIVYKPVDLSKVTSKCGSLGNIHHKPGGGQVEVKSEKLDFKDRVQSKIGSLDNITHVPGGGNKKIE
#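 Recombinant K18 P301L […], labeled with Alexa 594 at 0.24 uM over 15 uM unlabeled; heparin inducer 20 uM final; 37 C, 6 hr; FP endpoint.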
# Tau fluor counter: counter-screen for tau fibril formation inhibitors; tau K18 P301L Alexa594 fluorescence, heparin fibrillization; 280,000 tested, 0.93% active; Potency, µM (doses to about 57.7 µM), without a hit: at the highest dose activity change, negative = decrease; also: potency is read from the fitted curve at half-maximal effect; nearly all actives have a fitted effect of over 55% in size
#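 Human K18 P301L tau (15 uM unlabeled plus 0.24 uM Alexa 594-labeled, final) in 100 mM sodium acetate pH 7 was mixed with compound and 20 uM heparin and incubated 6 hr at 37 C.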
# Tau fibril ThT: tau fibrillization inhibition (ThT binding). Potency, µM (series often up to 57.4 µM), without a hit: at the highest dose activity, negative = inhibition, usual class: inhibitors. 270,000 tested, 2.1% active. P10636. recombinant tau K18 P301L (four-repeat tau fragment), heparin-induced fibrillization, ThT fluorescence. AID 1460; also: potency is read from the fitted curve at half-maximal effect; nearly all actives have a fitted effect of over 55% in size
#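 Recombinant human tau K18 fragment […] carrying P301L, 15 uM unlabeled plus 0.24 uM Alexa 594-labeled, was fibrillized with 20 uM heparin in 100 mM sodium acetate pH 7 for 6 hr at 37 C; 30 uM ThT fluorescence read after 1 hr.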
# FBPA coupling cs: coupling enzyme interference in Giardia aldolase counter-screen; 290,000 tested, 0.67% active; activity change, negative = inhibition, % at 58.2 µM, hits read low; coupling enzyme system counterscreen, AmpLite Red fluorescence; in the data active = activity change below about -30%
#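 Counterscreen lacking aldolase: glyceraldehyde-3-phosphate coupling-enzyme reagent preincubated 10 min at RT with compound (at 57.5 uM final), then substrate/coupling system with AmpLite Red added; fluorescence read at 525/598 nm after 20 min RT.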
# Sfp inh: inhibitors of Bacillus subtilis Sfp phosphopantetheinyl transferase. Potency, µM, inactives show largest response in the series, negative = inhibition, hits mostly inhibitors. Q9F4F7. AID 1490. 310,000 tested, 3.5% active. Biochemical Sfp PPTase activity, qHTS;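 also: the enzyme is Sfp with the accession as filed and its product quenches rhodamine fluorescence; potency is read from the fitted curve at half-maximal effect; 0% = enzyme reaction without inhibitor and -100% = no enzyme wells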
#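 Fluorescence-quenching assay: 15 nM Sfp-PPTase preincubated 15 min at room temperature with compound, then 5 uM rhodamine-CoA and 12.5 uM BHQ-2-labelled YbbR peptide added. Fluorescence (ex 525/em 598 nm) read at start and after 30 min; difference gives rate.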
# Numbers without * were called inactive; ? = inconclusive; · = no result shown; ! = a repeat was not active; [ ] = another dose, or the depositor's remark. This is a sample that favours compounds with a hit; in the whole collection about 5.2% have one here. Unless noted, calls follow the shape of the dose curve; as a rule, active = well fitted curve in the direction sought with a large enough effect; inconclusive = small, poorly fitted or top-dose-only effect, or another doubt; inactive = no such curve, though single readings can be large; an effect the other way counts as inactive or inconclusive. Unless noted, % is scaled to controls: 0 for no effect and ±100 for the full control effect.
SMILES,Tau FP inhib,Tau fluor counter,Tau fibril ThT,FBPA coupling cs,Sfp inh
CC12CCC3C4CCC(=O)C(O)=C4CCC3C1CCC2OC(=O)CCC1CCCC1 (centres undefined),·,·,·,·,17%
C[C@H]1CC[C@H]2NCCN[C@H]2C1,1%,-7%,-5%,0,100µM*
Cc1c(C=C2C(=O)N(C)C(=S)N(C)C2=O)c2ccccc2n1CC(=O)NCC1CCCO1 (centres undefined),·,·,·,·,50µM*
CCN(CC)c1ccc(NC(=O)c2cccc(C)c2)cc1S(=O)(=O)Nc1ccccc1OC,-14%,-29%,?,-1,13µM*
O=C1NC(=O)N(Cc2ccccc2)C(=O)/C1=C/c1cnc(-c2ccccc2)nc1,?,-21%,?,0,56µM*
CC[C@@H](CO)NC(=O)[C@@H]1C=C2c3cccc4c3c(cn4C)C[C@H]2N(C)C1,?,?,25µM*!,-56*!,-8%
O=C1CN=C(c2ccccc2)c2cc(Cl)ccc2N1Cc1ccc(Cl)cc1,-13%,-6%,-2%,·,·
O=C(Cn1c2c(c(-c3ccccc3Cl)cc1=O)CCC2)N1CCC2(CC1)OCCO2,8%,-3%,5%,-2,22µM*
S=c1[nH]nc(-c2ccccc2)n1CC1CCCO1 (centres undefined),6%,8%,7%,-2,?
CCc1ccc(N2C(=O)NC(=O)/C(=C\c3cccn3CCOc3ccc(C(C)C)cc3)C2=O)cc1,-7%,-6%,?,6,5%
C[C@@]12CC3CC(N)(C1)C[C@@](C)(C3)C2,·,·,·,0,22%
Cc1[nH]cnc1CCN,-4%,-10%,-13%,-2,-12%
O=C(O)CN1C(=O)CN=C(c2ccccn2)c2cc(Cl)ccc21,-6%,-9%,-8%,3,50µM*
Cc1ccc(S(=O)(=O)c2nnn3c2nc(N2CCC(C(N)=O)CC2)c2cc(Cl)ccc23)cc1C,-4%,?,?,·,·
CCC1C(=O)OC[C@H]1Cc1cncn1C (some centres undefined),-12%,-7%,-3%,4,-10%
C/C=C1/CN2CC[C@]34C(=C(C=O)[C@H]1C[C@@H]23)Nc1ccccc14,-2%,2%,-1%,-22,?
CCCCc1ccc(C(=O)O)nc1,-5%,-17%,?,-67*!,28µM*
CCOC(=O)c1c(NS(=O)(=O)c2ccccc2)n(CCCOC)c2nc3ccccc3nc12,?,-18%,?,-39*,11%
S=C(NCCc1ccccc1)NCCc1cnc[nH]1,·,·,·,2,?
CC[C@@H](CO)NC(=O)[C@@H]1C=C2c3cccc4[nH]cc(c34)C[C@H]2N(C)C1,-7%,3%,?,·,45µM*
O=C1NC(=O)N(c2ccc(Cl)cc2)C(=O)/C1=C\c1ccc(Sc2nc3ccccc3[nH]2)o1,?,-26%,14µM*,-3,71µM*
CN1CC[C@@]2(C)c3cc(O)ccc3N(C)[C@@H]12,20µM*,?,14µM*,-78*,-5%
N#Cc1c(Oc2cccc(OS(=O)(=O)CCCC(F)(F)F)c2)cccc1C(F)(F)F,·,·,·,-7,20%
CCc1ccc(C(=O)NN(C(=O)c2cc(C)cc(C)c2)C(C)(C)C)cc1,2%,-11%,-2%,0,22%
O=C1NC(=O)C(=Cc2ccc(OCCOc3ccc([N+](=O)[O-])cc3)cc2)C(=O)N1,-16%,-17%,?,4,50µM*
COc1ccc(CC2C(=O)N(c3ccccc3)C(=O)N(c3ccccc3)C2=O)c(OC)c1,-1%,-9%,-11%,-12,-1%
COc1ccc(C(=O)Nc2ccc3c(c2)N(C)C(=O)c2ccccc2S3)cc1OC,?,?,-12%,·,·
COC[C@H]1OC(=O)c2coc3c2[C@@]1(C)C1=C(C3=O)[C@@H]2CCC(=O)[C@@]2(C)C[C@H]1OC(C)=O,25µM*,?,14µM*,·,35µM*
Cc1cc(C)cc(NC(=O)CSc2oc(-c3cccs3)nc2S(=O)(=O)c2ccc(Br)cc2)c1,-15%,?,-10%,·,·
